Calls of active or inactive are those of the source. How the source made its calls: active means hit-call score of the fitted dose curve at least 0.9, where 1 is the maximum; inactive means score below 0.9.
Test system: not listed separately
Assay: ATG_MRE_CIS: Attagene CIS-FACTORIAL HepG2 Assay for human Metal Responsive Element (MRE) (AID 2282954)
Conditions: HepG2 MRE cis-reporter transcription, Attagene multiplex; actives raise or lower the signal
Outline: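 Multiplexed cis-reporter assay in human HepG2 liver cells, 24 h incubation with test chemical. Reporter transcripts measured by RT-PCR and capillary electrophoresis; values from bidirectional curve fitting versus DMSO.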

outcome, inactive:
c1ccc2occc2c1
O=C1CCCCC1
Nc1nc(=S)c2[nH]cnc2[nH]1
CO[C@@H]1COCC[C@@H]1N[C@@H]1CC[C@@](C(=O)N2CCc3ncc(C(F)(F)F)cc3C2)(C(C)C)C1
CCCCCCCCCCCCCCCCO
CC(=O)OC1CC(C)OC(C)O1 (stereo not given)
CC1(C)C(=O)NC(=O)N1CO
Cn1cnc2c1c(=O)[nH]c(=O)n2C
CC(C)(O)c1ccc(CNC(=O)c2cccnc2Oc2ccc(F)cc2)cc1
CCCC(=O)O
O=C(O)c1cccnc1
COC(=O)CCC(=O)OC
C#CC(O)C(CC)CCCC (stereo not given)
NCCOCCOCCN
NC=O
O=C(O)c1[nH]n(-c2ccc(S(=O)(=O)O)cc2)c(=O)c1N=Nc1ccc(S(=O)(=O)O)cc1
Nc1nc(Cl)nc2c1ncn2[C@H]1C[C@H](O)[C@@H](CO)O1
CCCCCCCCCCCCCCOS(=O)(=O)O
Cc1cn([C@H]2C=C[C@@H](CO)O2)c(=O)[nH]c1=O
CC1=C(C)S(=O)(=O)CCS1(=O)=O
O=C1O[C@H]([C@H](O)CO)C(O)=C1O
OCC(CO)n1cnc(-c2ccc(F)cc2)c1-c1ccnc(Oc2ccccc2)n1
CC(C)COC(=O)CCCCC(=O)OCC(C)C

AC50, active:
CN(C)CCCN1c2ccccc2Sc2ccc(Cl)cc21 15.5 µM
CC(C)OC(=O)C(C)(C)Oc1ccc(C(=O)c2ccc(Cl)cc2)cc1 43.6 µM
Cc1ccc(C(C)(C)C)c(O)c1 145 µM
CCc1nc(N)nc(N)c1-c1ccc(Cl)cc1 100 µM
Cc1c(C)c2c(c(C)c1O)CCC(C)(COc1ccc(CC3SC(=O)NC3=O)cc1)O2 (stereo not given) 17.4 µM
CCc1cc(C2=C(C(=O)O)N(c3ccccc3C(F)(F)F)S(=O)(=O)c3ccccc32)cc2c1OCO2 58.5 µM

Test system: not listed separately
Assay: ATG_PBREM_CIS: Attagene CIS-FACTORIAL HepG2 Assay for human Phenobarbital-responsive Enhancer Module (PBREM) (AID 2282955)
Conditions: HepG2 PBREM cis-reporter, Attagene multiplexed transcription; actives raise or lower the signal
Outline: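 HepG2, transient MRTU transfection, 24 h dosing; RNA → oligo(dT) RT → PCR → 6-FAM extension → HpaI → CE. Bidirectional fit vs DMSO.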

outcome, inactive:
c1ccc2occc2c1
CN(C)CCCN1c2ccccc2Sc2ccc(Cl)cc21
O=C1CCCCC1
CC(C)OC(=O)C(C)(C)Oc1ccc(C(=O)c2ccc(Cl)cc2)cc1
Nc1nc(=S)c2[nH]cnc2[nH]1
CO[C@@H]1COCC[C@@H]1N[C@@H]1CC[C@@](C(=O)N2CCc3ncc(C(F)(F)F)cc3C2)(C(C)C)C1
CCCCCCCCCCCCCCCCO
CC(=O)OC1CC(C)OC(C)O1 (stereo not given)
CC1(C)C(=O)NC(=O)N1CO
Cn1cnc2c1c(=O)[nH]c(=O)n2C
CC(C)(O)c1ccc(CNC(=O)c2cccnc2Oc2ccc(F)cc2)cc1
CCCC(=O)O
O=C(O)c1cccnc1
COC(=O)CCC(=O)OC
C#CC(O)C(CC)CCCC (stereo not given)
NCCOCCOCCN
O=C(O)c1[nH]n(-c2ccc(S(=O)(=O)O)cc2)c(=O)c1N=Nc1ccc(S(=O)(=O)O)cc1
CCc1nc(N)nc(N)c1-c1ccc(Cl)cc1
Nc1nc(Cl)nc2c1ncn2[C@H]1C[C@H](O)[C@@H](CO)O1
CCCCCCCCCCCCCCOS(=O)(=O)O
Cc1cn([C@H]2C=C[C@@H](CO)O2)c(=O)[nH]c1=O
Cc1c(C)c2c(c(C)c1O)CCC(C)(COc1ccc(CC3SC(=O)NC3=O)cc1)O2 (stereo not given)
CC1=C(C)S(=O)(=O)CCS1(=O)=O
O=C1O[C@H]([C@H](O)CO)C(O)=C1O
OCC(CO)n1cnc(-c2ccc(F)cc2)c1-c1ccnc(Oc2ccccc2)n1

AC50, active:
Cc1ccc(C(C)(C)C)c(O)c1 150 µM
CCc1cc(C2=C(C(=O)O)N(c3ccccc3C(F)(F)F)S(=O)(=O)c3ccccc32)cc2c1OCO2 19.8 µM

Target: Paired box protein Pax-6 (Homo sapiens) (UniProt P26367)
Sequence (P26367 whole entry, looked up): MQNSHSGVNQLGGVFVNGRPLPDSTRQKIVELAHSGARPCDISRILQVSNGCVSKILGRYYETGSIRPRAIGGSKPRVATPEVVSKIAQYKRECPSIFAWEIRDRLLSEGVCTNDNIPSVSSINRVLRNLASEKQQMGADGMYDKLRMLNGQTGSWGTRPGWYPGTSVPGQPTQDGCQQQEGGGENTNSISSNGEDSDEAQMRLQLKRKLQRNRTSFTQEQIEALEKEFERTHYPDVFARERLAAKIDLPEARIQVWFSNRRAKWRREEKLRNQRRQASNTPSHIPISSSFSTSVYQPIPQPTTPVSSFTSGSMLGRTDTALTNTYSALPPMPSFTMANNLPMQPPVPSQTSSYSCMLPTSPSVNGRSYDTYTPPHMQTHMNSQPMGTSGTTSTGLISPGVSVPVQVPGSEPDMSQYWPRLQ
Assay: ATG_Pax6_CIS: Attagene CIS-FACTORIAL HepG2 Assay for human Paired Box 6 (PAX6) (AID 2282956)
Conditions: HepG2 CIS-FACTORIAL PAX6 reporter transcription, RNA readout; actives raise or lower the signal
Outline: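 Fluorescent RT-PCR products separated by capillary electrophoresis report PAX6-linked promoter mRNA in HepG2 cells 24 h post-dose. Curves fitted bidirectionally, DMSO as negative control.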

outcome, inactive:
c1ccc2occc2c1
O=C1CCCCC1
Nc1nc(=S)c2[nH]cnc2[nH]1
CO[C@@H]1COCC[C@@H]1N[C@@H]1CC[C@@](C(=O)N2CCc3ncc(C(F)(F)F)cc3C2)(C(C)C)C1
CCCCCCCCCCCCCCCCO
CC(=O)OC1CC(C)OC(C)O1 (stereo not given)
CC1(C)C(=O)NC(=O)N1CO
Cn1cnc2c1c(=O)[nH]c(=O)n2C
CC(C)(O)c1ccc(CNC(=O)c2cccnc2Oc2ccc(F)cc2)cc1
CCCC(=O)O
O=C(O)c1cccnc1
COC(=O)CCC(=O)OC
C#CC(O)C(CC)CCCC (stereo not given)
NCCOCCOCCN
NC=O
O=C(O)c1[nH]n(-c2ccc(S(=O)(=O)O)cc2)c(=O)c1N=Nc1ccc(S(=O)(=O)O)cc1
Nc1nc(Cl)nc2c1ncn2[C@H]1C[C@H](O)[C@@H](CO)O1
CCCCCCCCCCCCCCOS(=O)(=O)O
Cc1cn([C@H]2C=C[C@@H](CO)O2)c(=O)[nH]c1=O
Cc1c(C)c2c(c(C)c1O)CCC(C)(COc1ccc(CC3SC(=O)NC3=O)cc1)O2 (stereo not given)
CC1=C(C)S(=O)(=O)CCS1(=O)=O
O=C1O[C@H]([C@H](O)CO)C(O)=C1O
CCc1cc(C2=C(C(=O)O)N(c3ccccc3C(F)(F)F)S(=O)(=O)c3ccccc32)cc2c1OCO2
OCC(CO)n1cnc(-c2ccc(F)cc2)c1-c1ccnc(Oc2ccccc2)n1
CC(C)COC(=O)CCCCC(=O)OCC(C)C

AC50, active:
CN(C)CCCN1c2ccccc2Sc2ccc(Cl)cc21 15.9 µM
CC(C)OC(=O)C(C)(C)Oc1ccc(C(=O)c2ccc(Cl)cc2)cc1 27.7 µM
Cc1ccc(C(C)(C)C)c(O)c1 152 µM
CCc1nc(N)nc(N)c1-c1ccc(Cl)cc1 46 µM

From PubChem BioAssay (EPA / NIEHS)
